A number with no mark means an inactive call. For some of these results: Entries with a potency or affinity are not part of this list. This is one part of the list. The source made the active and inactive calls.

In general, inhibition refers to how much of the control response was suppressed.

Assay [1] relates to TRPC4 beta (transient receptor potential cation channel C4), mouse. In words: activators of mouse TRPC4 channel, confirmation, cell-based, Fluo4 calcium, HEK293 TRPC4beta/mu-opioid, duplicates, 10 µM (AID 2426;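 active = fluorescence ratio normalized to control raised more than 50% in primary screen plus both repeat runs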). To be noted: Fluo4 calcium fluorescence, at 10 µM; stronger effect = higher value.
In assay [2] the test system is transient receptor potential cation channel C4 beta (TRPC4), mouse. The experiment in a line: activators of mouse TRPC4 channel, confirmation, cell-based, second round, Fluo4, HEK293 TRPC4beta/mu-opioid, 1 µM (AID 2461;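 active = primary screen active and over 50% activation in each of two duplicate runs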). The following applies: Fluo4 calcium fluorescence, at 1 µM; stronger effect = higher value.
The subject of assay [3] is TRPC4 (transient receptor potential cation channel C4 beta), mouse. The experiment in a line: positive allosteric modulators of mouse TRPC4, confirmation, cell-based, second round, Fluo-4, HEK293 TRPC4beta/mu-opioid, 1 µM (AID 2554;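 active = primary screen hit whose fluorescence ratio, in both repeats, exceeds the weak agonist control mean by 3 SD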). The following applies: DAMGO EC20, Fluo-4 calcium flux, at 1 µM; stronger effect = higher value. (In general: Calcium flux is commonly read through the fluorescence of an indicator in the cells.)

Assay [4] relates to TRPC4 beta (transient receptor potential cation channel C4), mouse. In words: positive allosteric modulators of mouse TRPC4, confirmation, cell-based, Fluo-4, HEK293 TRPC4beta/mu-opioid (AID 2555;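 active = primary screen hit whose calcium fluorescence ratio, in both repeats, exceeds the weak agonist control mean by 3 SD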). The following applies: DAMGO EC20, Fluo-4 calcium flux, at 10 µM; stronger effect = higher value.
Assay [5] addresses Short transient receptor potential channel 4 (Mus musculus) (UniProt Q9QUQ5). In words: inhibitors of mouse TRPC4 channel, confirmation, cell-based, Fluo4, HEK293 TRPC4beta/mu-opioid (AID 2636;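 active = calcium signal cut by more than 3 SD below the full-agonist control yet still positive, in both repeats and the earlier primary screen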). To be noted: DAMGO, Fluo4 calcium flux, at 10 µM; stronger effect = higher value.
Assay [6] shares this target. In words: inhibitors of mouse TRPC4 channel, confirmation, cell-based, second round, Fluo4, HEK293 TRPC4beta/mu-opioid, 1 µM (AID 2637). The following applies: Fluo4 calcium flux, DAMGO, at 1 µM; stronger effect = higher value.
For assay [7] the target is unchanged. The experiment in a line: mouse TRPC4 channel activators, dose response, cell-based, HEK293 TRPC4/mu-opioid, Fluo-4 calcium (AID 434937;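 active = primary screen activator hit with a dose response curve and TRPC4 channel activation at any tested dose; inactive = no activation, no dose response, or not a primary hit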).
For assay [8] the target is unchanged. In words: TRPC4 positive allosteric modulators, dose response, cell-based, HEK293 TRPC4/mu-opioid, Fluo-4 calcium, EC20 DAMGO (AID 434941;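 active = earlier screen potentiator hit that boosts the TRPC4 ion channel at some dose, with a dose response; inactive = no potentiation, no dose response, or not a prior hit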;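 also: calcium entry triggered by an EC20 dose of DAMGO at the co-expressed mu-opioid receptor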).
The target is the same in assay [9]. The experiment in a line: mouse TRPC4 channel inhibitors, dose response, cell-based, HEK293 TRPC4/mu-opioid, Fluo-4 calcium (AID 434942;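 active = primary screen inhibitor hit that blocks the TRPC4 channel at some tested dose, yielding a dose curve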).
Assay [10] concerns the target Short transient receptor potential channel 6 (Mus musculus) (UniProt Q61143). The experiment in a line: inhibition of mouse TRPC6 channel, confirmation, selectivity assay for TRPC4 inhibitor project, cell-based, HEK293, membrane potential dye, duplicate (AID 434948;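 active = active in primary screen and both duplicates, each dropping signal beyond three positive-control SD with fluorescence still positive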). To be noted: HEK293 TRPC6, membrane potential dye fluorescence, at 10 µM, stimulated with maximal-effect acetylcholine; stronger effect = higher value.

Assay [11] has the same target. In words: activation of mouse TRPC6 channel, confirmation, selectivity assay for TRPC4 activator project, cell-based, HEK293, membrane potential dye, duplicate (AID 434950;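 active = membrane potential signal rise above negative control mean plus 3 SD in both duplicates, also active in the earlier TRPC4 screen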;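 as to activation: 0% = buffer only wells and 100% = acetylcholine maximal-effect wells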). The following applies: HEK293 TRPC6, membrane potential fluorescence, at 10 µM; stronger effect = higher value.
For assay [12] the target is unchanged. The experiment in a line: TRPC6 potentiation by TRPC4 potentiator hits, confirmation, selectivity assay for TRPC4 potentiator project, HEK293 cells, membrane potential dye, duplicate (AID 434952;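 active = compound raising the membrane signal above positive-control mean plus 3 SD in both repeats, and a primary screen hit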). To be noted: HEK293 TRPC6, membrane potential dye fluorescence, at 10 µM, maximal acetylcholine added after compound; stronger effect = higher value.
Assay [13] addresses Short transient receptor potential channel 4 (Mus musculus) (UniProt Q9QUQ5). The experiment in a line: calcium flux activators in TRPC4/5HT1a cells, counter-screen for TRPC4 activator project, cell-based, second counter screen, HEK293 TRPC4/5HT1a, Fluo-4 (AID 434977;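 active = calcium signal rise above buffer-control mean plus 5 SD in both duplicates, and also a hit in the primary screen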). The following applies: Fluo-4 calcium flux, at 10 µM; stronger effect = higher value.
Assay [14] is described as follows: calcium flux inhibitors in TRPC4/5HT1a cells, confirmation, counter-screen for TRPC4 inhibitor project, cell-based, second counter screen, HEK293 TRPC4/5HT1a, Fluo-4 (AID 434978;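 active = primary screen active whose calcium signal fell more than 3 SD beyond the full-serotonin control mean in both duplicate plates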;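 also: serotonin given first at submaximal then at maximal dose after compound preincubation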). The following applies: Fluo-4 calcium flux, at 10 µM, serotonin added to trigger calcium flux; stronger effect = higher value.
The test system of assay [15] is TRPC4 (mouse), co-expressed with 5HT1a in HEK293. In words: calcium flux potentiators in TRPC4/5HT1a cells, confirmation, counter-screen for TRPC4 potentiator project, cell-based, second counter screen, HEK293 TRPC4/5HT1a, Fluo-4 (AID 434979;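 active = signal rise over 3 SD above mean of control wells given weak agonist, in both repeats and first screen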). To be noted: Fluo-4 calcium flux, at 10 µM, serotonin added at its EC20 dose; stronger effect = higher value.
A short description of assay [16]: calcium flux activation in mu-opioid HEK293 cells, confirmation, counter-screen for TRPC4 activator project, cell-based, HEK293 mu-opioid receptor line (AID 449723;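 active = hit in primary screen, with calcium signal over 5 SD above buffer well mean in both duplicates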;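 also: counter screen cells carry the mu-opioid receptor alone and lack TRPC4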). To be noted: Fluo-4 calcium fluorescence, at 10 µM; stronger effect = higher value.
Assay [17] in a line: calcium flux enhancement in mu-opioid HEK293 cells, confirmation, counter-screen for TRPC4 allosteric potentiator project, cell-based, HEK293 mu-opioid receptor line (AID 449724;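 active = calcium signal rise more than 3 SD above the low-dose agonist control mean, in both duplicate plates and the primary screen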). The following applies: Fluo-4 calcium flux, at 10 µM, compound added before EC20 DAMGO stimulus; stronger effect = higher value.
Assay [18] is described as follows: nonspecific thallium flux increase in parental CHO-K1, confirmation, counter-screen for KCNQ2 potentiator project, cell-based, FluxOR thallium flux, duplicate (AID 2282;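 active = signal rise of at least 3 SD above the untreated control mean, in both duplicate wells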;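 also: counter screen of KCNQ2 potentiator hits so any rise reflects channel-independent effects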). To be noted: parental CHO-K1 cells, FluxOR thallium flux fluorescence; at 10 µM; stronger effect = higher value; zero = vehicle mean+3SD, 100% = vehicle-minus-blank window. (In general: Counterscreens check selectivity or assay interference.)

Assay [19] deals with Potassium voltage-gated channel subfamily KQT member 1 (Homo sapiens) (UniProt P51787). In words: human KCNQ1 channel potentiation off-target, confirmation, selectivity assay for KCNQ2 potentiator project, cell-based, CHO, FluxOR thallium flux (AID 2283;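 active = fluorescence ratio rise of at least 3 SD of vehicle wells above their mean, in both replicate wells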;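 also: 0% = vehicle mean plus 3 SD and 100% = vehicle minus unstimulated blank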). To be noted: CHO KCNQ1 stable, FluxOR thallium flux fluorescence; at 10 µM; stronger effect = higher value; beyond 3SD, as % of vehicle-control signal.

In assay [20] the target is Potassium voltage-gated channel subfamily KQT member 2 (Rattus norvegicus) (UniProt O88943). In words: rat KCNQ2 channel potentiators, confirmation, cell-based, CHO, FluxOR thallium flux, duplicate (AID 2287;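 active = fluorescence ratio rising 3 SD or more over the vehicle control mean in both replicates, plus primary screen hit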;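 also: peak minus minimum thallium fluorescence divided by baseline after K/Tl stimulus; 0% = vehicle mean plus 3 SD and 100% = vehicle minus unstimulated blank difference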). The following applies: CHO-KCNQ2 cells, FluxOR thallium flux fluorescence; at 10 µM; stronger effect = higher value.
The target is the same in assay [21]. In words: potentiators of retigabine-insensitive KCNQ2 W236L, mechanism study for KCNQ2 potentiator project, cell-based, rat KCNQ2 W236L, CHO, automated patch clamp (AID 2558;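 active = current increase at least 3 SD of the untreated controls above them in both duplicate recordings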). To be noted: at 25 µM; outcome: automated patch clamp current. Background: Patch clamp records ionic current or voltage across a cell membrane.
Assay [22] concerns the target Inward rectifier potassium channel 2 (Mus musculus) (UniProt P35561). The experiment in a line: PubChem AID 2345.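 Also: 0% = vehicle mean plus 3 SD and 100% = vehicle minus no-stimulus blank window.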 To be noted: HEK293 Kir2.1, FluxOR thallium flux fluorescence; at 10 µM; stronger effect = higher value.
Assay [23] concerns the target Short transient receptor potential channel 4 (Mus musculus) (UniProt Q9QUQ5). The experiment in a line: mouse TRPC4 membrane potential modulation by TRPC6 hits, confirmation, selectivity assay for TRPC6 inhibitor project, cell-based, second specificity screen, HEK293 TRPC4/mu-opioid (AID 2776;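 active = compounds whose fluorescence signal differed from control wells by over 3 SD, either direction, in both duplicate plates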). The following applies: HEK293 TRPC4/MOR, membrane potential dye fluorescence, at 10 µM, channel activated by saturating DAMGO dose; stronger effect = higher value.

In assay [24] the test system is transient receptor potential cation channel C4 (TRPC4), mouse. The experiment in a line: mouse TRPC4 modulation by TRPC6 hits, confirmation, selectivity assay for TRPC6 inhibitor project, cell-based, HEK293 TRPC4/mu-opioid, membrane potential dye (AID 2777;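 active = rise or fall in signal beyond 3 SD of buffer-only wells in both replicate plates, either sign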;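 also: integrated kinetic ratio of fluorescence range over baseline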). To be noted: membrane potential fluorescence, at 10 µM.
Assay [25] is described as follows: nonspecific membrane potential effects, parental HEK293, confirmation, counter-screen for TRPC6 inhibitor project, cell-based, second counter screen (AID 2779;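 active = membrane potential signal moving either way by over 3 SD of the maximum-effect control, in both duplicate plates, meaning non-specific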). To be noted: parental HEK293 membrane potential dye fluorescence; at 10 µM; maximal acetylcholine challenge after compound addition.
Assay [26] is described as follows: membrane potential modulation in parental HEK293, confirmation, counter-screen for TRPC6 inhibitor project, cell-based (AID 2780;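 active = membrane potential signal shifting up or down by more than 3 SD of buffer-only wells, on both duplicate plates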;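 also: plate controls were buffer EC0 wells for no effect and acetylcholine ECmax wells for full effect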). The following applies: parental HEK293 membrane potential dye fluorescence; at 10 µM.
Assay [27] deals with Short transient receptor potential channel 6 (Mus musculus) (UniProt Q61143). The experiment in a line: mouse TRPC6 channel inhibitors, confirmation, HEK293 cells, membrane potential dye, duplicate (AID 488960;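 active = fluorescence ratio falls more than 5 SD below the full-stimulation control mean, in both duplicate runs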;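 also: integrated fluorescence ratio of peak minus minimum over baseline after agonist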). To be noted: ACh-evoked depolarization, at 10 µM; stronger effect = higher value.
For assay [28] the target is unchanged. The experiment in a line: mouse TRPC6 channel activators, confirmation, HEK293 cells, membrane potential dye, duplicate (AID 488961;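 active = ratio signal rise beyond 5 SD above unstimulated control wells' mean, seen in both duplicate runs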). The following applies: HEK293-TRPC6 membrane potential dye fluorescence, FDSS, at 10 µM; stronger effect = higher value.
The nature of assay [29]: thallium flux activation in parental CHO cells, counter-screen for KCNQ1 potentiator project (AID 493006;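 active = duplicate-averaged activation above buffer control mean plus 5 SD of those controls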;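 also: fluorescence ratio of max minus min over baseline after K+ and Tl+ depolarization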). To be noted: parental CHO-K1 cells, FluxOR thallium flux, at 10 µM; stronger effect = higher value.
Assay [30] concerns the target Potassium voltage-gated channel subfamily KQT member 1 (Homo sapiens) (UniProt P51787). The experiment in a line: KCNQ1 potassium channel potentiators, confirmation, FluxOR thallium flux, CHO cells, duplicates (AID 493007;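 active = potentiation averaged over duplicate wells exceeding buffer-only control mean by more than 3 SD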;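 also: 0% = buffer-only wells and 100% = R-L3 activator control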). To be noted: KCNQ1 cell line, FluxOR thallium flux fluorescence, at 10 µM; stronger effect = higher value, % of reference activator effect, buffer zero.
Assay [31] deals with Potassium voltage-gated channel subfamily KQT member 2 (Rattus norvegicus) (UniProt O88943). In words: rat KCNQ2 channel potentiation, selectivity assay for KCNQ1 potentiator project, KCNQ2-CHO-K1 cells (AID 493009;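 active = mean duplicate potentiation above the buffer control mean plus 5 SD of buffer wells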;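 also: assay conditions were tuned for KCNQ1 rather than KCNQ2 modulators; signal is max minus min fluorescence divided by baseline after thallium stimulus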). To be noted: FluxOR thallium flux fluorescence, at 10 µM; stronger effect = higher value, scaled: buffer 0, activator control 100.
The target of assay [32] is Potassium voltage-gated channel subfamily KQT member 1 (Homo sapiens) (UniProt P51787). In words: KCNQ1 channel current potentiators, confirmation, orthogonal assay for KCNQ1 potentiator project, IonWorks patch clamp, KCNQ1-CHO cells (AID 493184;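 active = current rise at least 3 SD above the untreated control mean in each of two repeat wells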). To be noted: automated patch clamp current, at 10 µM; stronger effect = higher value.

Sequence of Potassium voltage-gated channel subfamily KQT member 1 (Homo sapiens) (P51787 whole entry, looked up): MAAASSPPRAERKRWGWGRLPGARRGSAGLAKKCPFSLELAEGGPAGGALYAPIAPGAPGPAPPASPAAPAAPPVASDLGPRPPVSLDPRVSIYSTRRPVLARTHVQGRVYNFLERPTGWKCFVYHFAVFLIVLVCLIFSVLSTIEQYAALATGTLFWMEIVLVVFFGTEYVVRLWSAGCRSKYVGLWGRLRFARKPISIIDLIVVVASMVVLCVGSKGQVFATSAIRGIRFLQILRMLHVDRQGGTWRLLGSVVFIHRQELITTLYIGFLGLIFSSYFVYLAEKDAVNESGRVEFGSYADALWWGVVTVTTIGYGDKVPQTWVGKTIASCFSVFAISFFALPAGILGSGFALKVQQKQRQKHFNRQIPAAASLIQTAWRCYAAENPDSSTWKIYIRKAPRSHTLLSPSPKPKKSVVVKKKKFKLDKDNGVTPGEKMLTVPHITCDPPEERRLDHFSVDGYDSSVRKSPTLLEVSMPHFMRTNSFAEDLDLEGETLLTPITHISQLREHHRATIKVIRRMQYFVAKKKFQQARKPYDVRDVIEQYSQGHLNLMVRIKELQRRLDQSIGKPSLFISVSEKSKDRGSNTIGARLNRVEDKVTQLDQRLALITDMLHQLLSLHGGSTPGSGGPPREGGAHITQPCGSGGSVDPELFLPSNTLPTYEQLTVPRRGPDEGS
Sequence of Short transient receptor potential channel 6 (Mus musculus) (Q61143 whole entry, looked up): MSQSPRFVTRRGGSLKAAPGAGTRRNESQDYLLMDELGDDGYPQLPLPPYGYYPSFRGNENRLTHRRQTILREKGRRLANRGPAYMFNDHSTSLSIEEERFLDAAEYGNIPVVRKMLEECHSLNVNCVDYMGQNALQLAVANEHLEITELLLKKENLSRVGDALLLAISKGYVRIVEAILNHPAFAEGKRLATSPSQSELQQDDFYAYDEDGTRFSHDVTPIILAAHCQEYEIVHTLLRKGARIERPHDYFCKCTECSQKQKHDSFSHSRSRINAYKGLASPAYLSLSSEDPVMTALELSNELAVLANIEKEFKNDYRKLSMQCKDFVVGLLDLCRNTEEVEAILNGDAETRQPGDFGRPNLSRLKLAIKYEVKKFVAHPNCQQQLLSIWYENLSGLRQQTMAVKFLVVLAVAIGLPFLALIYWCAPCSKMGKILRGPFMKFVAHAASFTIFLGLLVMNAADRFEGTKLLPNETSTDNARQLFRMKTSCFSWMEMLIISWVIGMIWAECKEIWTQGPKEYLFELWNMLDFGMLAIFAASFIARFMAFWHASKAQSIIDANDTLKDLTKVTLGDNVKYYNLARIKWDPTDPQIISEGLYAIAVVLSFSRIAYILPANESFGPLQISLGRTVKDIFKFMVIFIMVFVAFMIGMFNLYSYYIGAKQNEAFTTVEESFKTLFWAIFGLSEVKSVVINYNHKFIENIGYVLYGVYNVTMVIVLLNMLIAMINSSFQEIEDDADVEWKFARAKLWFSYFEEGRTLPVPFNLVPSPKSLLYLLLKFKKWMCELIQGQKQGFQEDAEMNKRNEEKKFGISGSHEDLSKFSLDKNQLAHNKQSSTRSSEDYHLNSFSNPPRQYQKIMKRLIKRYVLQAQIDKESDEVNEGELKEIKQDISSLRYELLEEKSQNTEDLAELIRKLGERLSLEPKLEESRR
Sequence of Short transient receptor potential channel 4 (Mus musculus) (Q9QUQ5 whole entry, looked up): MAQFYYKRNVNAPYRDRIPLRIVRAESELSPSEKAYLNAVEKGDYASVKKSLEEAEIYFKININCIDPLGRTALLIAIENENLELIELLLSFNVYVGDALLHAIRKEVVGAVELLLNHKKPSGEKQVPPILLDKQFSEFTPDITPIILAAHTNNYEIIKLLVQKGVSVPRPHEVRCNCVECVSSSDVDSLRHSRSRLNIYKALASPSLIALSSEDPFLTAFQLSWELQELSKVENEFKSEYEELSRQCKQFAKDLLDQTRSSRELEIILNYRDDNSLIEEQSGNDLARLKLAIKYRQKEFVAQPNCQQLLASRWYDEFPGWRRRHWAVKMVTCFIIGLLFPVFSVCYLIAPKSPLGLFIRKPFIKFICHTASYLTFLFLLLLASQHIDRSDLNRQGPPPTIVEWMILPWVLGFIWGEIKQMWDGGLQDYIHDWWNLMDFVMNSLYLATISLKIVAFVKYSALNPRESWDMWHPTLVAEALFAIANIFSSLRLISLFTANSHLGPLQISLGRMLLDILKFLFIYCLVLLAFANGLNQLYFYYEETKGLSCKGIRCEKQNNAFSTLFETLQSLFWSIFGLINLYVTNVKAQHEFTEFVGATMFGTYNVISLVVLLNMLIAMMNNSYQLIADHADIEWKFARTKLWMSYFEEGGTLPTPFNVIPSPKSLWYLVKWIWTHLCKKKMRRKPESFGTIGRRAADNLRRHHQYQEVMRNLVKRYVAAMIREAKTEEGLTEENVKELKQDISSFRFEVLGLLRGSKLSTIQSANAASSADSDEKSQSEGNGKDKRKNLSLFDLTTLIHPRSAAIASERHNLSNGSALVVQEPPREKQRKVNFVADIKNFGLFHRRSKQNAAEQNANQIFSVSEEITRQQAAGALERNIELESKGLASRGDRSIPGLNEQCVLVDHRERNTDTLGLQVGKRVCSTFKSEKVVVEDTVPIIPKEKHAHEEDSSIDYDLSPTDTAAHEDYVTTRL
Sequence of Inward rectifier potassium channel 2 (Mus musculus) (P35561 whole entry, looked up): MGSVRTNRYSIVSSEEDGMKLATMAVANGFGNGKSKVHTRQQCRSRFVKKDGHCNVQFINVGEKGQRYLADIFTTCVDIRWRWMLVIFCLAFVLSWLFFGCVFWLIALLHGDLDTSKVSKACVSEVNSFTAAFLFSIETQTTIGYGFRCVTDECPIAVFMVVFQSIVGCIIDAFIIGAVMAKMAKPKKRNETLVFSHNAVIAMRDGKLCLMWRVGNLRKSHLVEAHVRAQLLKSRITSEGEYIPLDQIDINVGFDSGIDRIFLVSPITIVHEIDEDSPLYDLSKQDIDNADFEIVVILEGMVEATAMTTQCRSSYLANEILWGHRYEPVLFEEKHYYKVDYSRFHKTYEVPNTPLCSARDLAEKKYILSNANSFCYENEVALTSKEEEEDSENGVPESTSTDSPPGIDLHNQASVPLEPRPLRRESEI

For `O=C(Cc1cccs1)Nc1nc(-c2ccc(F)cc2F)cs1`, the outcome in assay [1], in [2], in assay [5], in [6], in [7] and in assay [8] was inactive. Moreover, the outcome in [9], in assay [10], in assay [11], in assay [12], in [13] and in assay [14] was inactive. For the same molecule, the outcome in assay [16] and in assay [17] was inactive. The potentiation in assay [3] was 24% (active); in assay [4], 65% (active); in assay [15] it was 91.9% (active).
Consider `Cc1cc(OCC(=O)N2CCCC2)cc(C)c1Cl`, for which the outcome in [1], in [2], in assay [3], in [4], in assay [5] and in assay [6] was inactive. The outcome in assay [7], in assay [8], in assay [9], in assay [10], in assay [12] and in [13] was inactive. Besides, the result in [14], in assay [15], in [16] and in [17] was inactive. In addition, the activation in [11] is 38% (active).
In the case of `COc1ccc(NC(=O)CCCC2CCCCC2)c(OC)c1`, in [18], the activity increase over 3SD of controls is -19.3%. Moreover, the activation over 3SD threshold in assay [19] was -6.1%. Further, the potentiation, less the hit threshold in [20] was 80% (active). Moreover, the outcome in assay [21] was inactive.
Consider `Oc1c(Cl)cc(Cl)c(Cl)c1Cc1c(O)c(Cl)cc(Cl)c1Cl`, for which, in assay [18], the activity increase over 3SD of controls is 45% (active). For the same molecule, the activation over 3SD threshold in assay [19] was -3.6%. Moreover, the potentiation, less the hit threshold in assay [20] was 112% (active). Also, the activity over 3SD threshold in assay [22] was -73.8%. The outcome in assay [21], in [28] and in [32] was inactive. The results for the inhibition in assay [23] and in assay [27] were 29.5% (active) and 96.7% (active), respectively. Further, the activity change, negative = inhibition in [24] was 4.36% (active). The signal change vs control in [25] was -19% (active). The membrane potential signal change in [26] is 2.04% (active). In addition, in assay [29], the activation is 414% (active). Moreover, the potentiation in [30] is 81.5% (active); in assay [31] it was 480% (active).
On to `CCN1CCCC1CNCc1ccc(Cl)cc1Cl` (stereo not given), for which the outcome in assay [1], in assay [2], in [5], in [6], in assay [7] and in assay [8] was inactive. Moreover, the result in assay [9], in [10], in [11], in [12], in assay [13] and in assay [14] was inactive. Also, the outcome in [16] and in assay [17] was inactive. Moreover, the figures for the potentiation in assay [3], in assay [4] and in assay [15] were 11% (active), 8% (active) and 12.9% (active), respectively.

These data come from PubChem BioAssay.
